Data taken from PubChem BioAssay.

molecular target: Epidermal growth factor receptor (Homo sapiens) (UniProt P00533); assay: EGFR binders on small-molecule microarrays, primary screen, biochemical, small-molecule microarray, 635 nm fluorescence (AID 1104); settings: EGFR binding, higher = more signal;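 note: score merges 667 nm emission intensity with spot signal to noise over triplicate slides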
Sequence (P00533 whole entry, looked up): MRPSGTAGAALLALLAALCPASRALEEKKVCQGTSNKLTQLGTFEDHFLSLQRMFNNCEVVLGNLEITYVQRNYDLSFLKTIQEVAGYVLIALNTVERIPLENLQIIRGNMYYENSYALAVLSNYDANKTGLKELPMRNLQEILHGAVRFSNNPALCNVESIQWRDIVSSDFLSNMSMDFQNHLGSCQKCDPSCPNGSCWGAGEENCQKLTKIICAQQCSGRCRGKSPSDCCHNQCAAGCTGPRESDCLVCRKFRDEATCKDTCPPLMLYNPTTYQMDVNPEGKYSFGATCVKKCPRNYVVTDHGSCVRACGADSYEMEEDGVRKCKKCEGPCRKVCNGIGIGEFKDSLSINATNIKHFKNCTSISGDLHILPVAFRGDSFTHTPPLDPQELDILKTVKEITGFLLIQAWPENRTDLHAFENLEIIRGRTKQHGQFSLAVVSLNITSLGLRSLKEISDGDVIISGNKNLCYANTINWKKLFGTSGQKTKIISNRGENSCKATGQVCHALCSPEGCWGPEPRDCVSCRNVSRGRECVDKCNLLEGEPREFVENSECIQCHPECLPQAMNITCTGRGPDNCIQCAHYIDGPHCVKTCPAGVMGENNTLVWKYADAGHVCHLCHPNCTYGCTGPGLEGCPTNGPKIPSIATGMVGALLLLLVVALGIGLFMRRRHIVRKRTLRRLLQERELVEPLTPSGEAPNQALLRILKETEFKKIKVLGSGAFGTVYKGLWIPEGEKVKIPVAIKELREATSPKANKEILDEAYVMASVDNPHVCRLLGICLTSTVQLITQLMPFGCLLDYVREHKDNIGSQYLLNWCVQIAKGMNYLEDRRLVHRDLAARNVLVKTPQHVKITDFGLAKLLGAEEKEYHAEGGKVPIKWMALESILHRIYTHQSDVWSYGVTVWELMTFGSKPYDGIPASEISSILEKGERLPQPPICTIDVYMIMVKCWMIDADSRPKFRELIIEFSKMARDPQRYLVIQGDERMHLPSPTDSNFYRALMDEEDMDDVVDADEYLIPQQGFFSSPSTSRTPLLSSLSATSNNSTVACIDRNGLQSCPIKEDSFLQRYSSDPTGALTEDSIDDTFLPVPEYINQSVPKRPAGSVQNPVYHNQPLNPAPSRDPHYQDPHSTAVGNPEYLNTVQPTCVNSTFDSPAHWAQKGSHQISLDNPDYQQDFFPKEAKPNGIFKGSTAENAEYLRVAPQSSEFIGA

Q: How did the composite z-score turn out when COCCOC(=O)N1C(=O)[C@@]2(c3cc(C#CC4=CCCCC4)ccc31)[C@H](c1ccccc1OCCO)N1[C@H](c3ccccc3)[C@H](c3ccccc3)OC(=O)[C@H]1[C@@H]2C(=O)Nc1nc2ccccc2s1 was run?
A: The composite z-score was 0.416.

Q: For CCCNC(=O)[C@@H]1c2ccccc2C(=O)N(C(C)C)[C@H]1c1ccc(CO)cc1, which composite z-score is on record?
A: Its composite z-score is -0.87.

Q: With CCCCO[C@H]1C[C@H]2C(I)=C[C@@H]1C(=O)[C@]21CO1 as the compound, how does the composite z-score read?
A: The composite z-score was 0.0707.

Q: CC(C)(C)OC(=O)CC[C@]1(C(=O)NCC(O)CO)N=C(c2ccc(OCCCO)cc2)O[C@H]1c1ccccc1 (stereo partly specified) was tested. Which composite z-score did it give?
A: Its composite z-score is -0.516.

Q: Which composite z-score does the source give for C=CC[C@]1(C(=O)O)COC(c2ccc(OCCCO)cc2)=N1 here?
A: The composite z-score was 0.0943.

Q: For CN1C(=O)C2C=CC(C(O)c3ccccn3)N(N(c3ccccc3)c3ccccc3)C2C1=O (stereo unspecified), which composite z-score is on record?
A: The composite z-score was 0.22.

Q: [N-]=[N+]=NCc1ccccc1C[C@@]1(C(=O)N2CCOCC2)N=C(c2ccc(OCCCO)cc2)O[C@@H]1c1ccccc1 was tested. Which composite z-score did it give?
A: Its composite z-score is 0.0805.

Q: For CC(=O)NCCCC[C@@H]1NC(=O)[C@@H]2C[C@H](C(=O)NCCCC[N+](C)(C)C)[C@H](c3ccc(O)cc3)N2C1=O, which composite z-score is on record?
A: Its composite z-score is 0.753.

Q: C[C@H]1NC(=O)[C@@]23C(=O)N[C@@H](Cc4ccccc4)C2[C@H](C)[C@@]2(C)O[C@H]2C3/C=C/C/C=C\CNC(=O)[C@H](Cc2ccccc2)NC1=O (stereo partly specified) was tested. Which composite z-score did it give?
A: Its composite z-score is 0.199.

Q: How did the composite z-score turn out when [N-]=[N+]=Nc1ccccc1C[C@]1(C(N)=O)N=C(c2ccc(OCCCO)cc2)O[C@H]1c1ccccc1N=[N+]=[N-] was run?
A: The composite z-score was 0.188.

Q: For O=C1O[C@@H](c2ccccc2)[C@@H](c2ccccc2)N2[C@@H](c3ccc(O)cc3)[C@]3(C(=O)Nc4ccc(C#CC5=CCCCC5)cc43)[C@@H](C(=O)NC[C@H](O)c3ccccc3)[C@H]12, which composite z-score is on record?
A: The composite z-score was 0.829.

Q: Which composite z-score does the source give for CCOC(=O)C1=CC[C@@H](c2ccccc2C(F)(F)F)N(S(=O)(=O)c2ccc(C)cc2)[C@H]1c1ccc(C#N)cc1 here?
A: The composite z-score was 0.593.

Q: For O[C@@H](Cc1ccccc1)[C@@H](/C=C/C1CC1)N(CC#Cc1ccccc1)Cc1cccc(Cl)c1, which composite z-score is on record?
A: Its composite z-score is -1.69.

Q: With CN(C)CCCCNC(=O)[C@@H]1C[C@@H]2C(=O)N[C@@H](Cc3ccccc3)C(=O)N2[C@@H]1c1cccc(OCCO)c1 as the compound, how does the composite z-score read?
A: Its composite z-score is 0.404.

Q: Which composite z-score does the source give for COc1ccc([Si](C)(C)[C@@H]2[C@@H](CC(=O)N(CCO)Cc3ccccc3)O[C@]3(C(=O)N(c4ccccc4)c4ccccc43)[C@H]2C)cc1 here?
A: Its composite z-score is 0.954.

Q: For CC=CC(O)C1C=CC2C(=O)N(c3ccccc3)C(=O)C2N1Nc1ccccc1F (stereo unspecified), which composite z-score is on record?
A: Its composite z-score is 0.114.

Q: How did the composite z-score turn out when C=CC1c2cc(O)c(OC)cc2CCN1Cc1cc2c(cc1Br)OCO2 (stereo unspecified) was run?
A: Its composite z-score is 0.0492.

Q: How did the composite z-score turn out when CC(C)C(CO)N1C(=O)[C@@H]2C3C(=O)OCCC/C=C\[C@H]3OC23C=CCN(C(C)(C)C)C(=O)[C@@H]13 (stereo partly specified) was run?
A: Its composite z-score is -0.44.

Q: [N-]=[N+]=NCc1ccccc1C[C@@]1(C(=O)N2CCCCC2)N=C(c2ccc(OCCCO)cc2)O[C@@H]1c1ccccc1 was tested. Which composite z-score did it give?
A: The composite z-score was -0.451.

Q: Which composite z-score does the source give for O=C1C[C@@](C(=O)NCCN2CCOCC2)(c2ccc([N+](=O)[O-])cc2)[C@@H](c2ccc(CO)cc2I)N1C1CCCCC1 here?
A: The composite z-score was 0.593.

Q: COC(=O)c1c(CC[C@@H](CO)NC(=O)N2CCC[C@H]2Cn2cc(Cc3ccccc3)nn2)oc(C(C)=O)c1C(=O)OC was tested. Which composite z-score did it give?
A: The composite z-score was -0.0867.

Q: O=C1NC(=O)C2C1C=CC(C(O)c1cccc3ccccc13)N2Nc1ccc(Cl)cc1Cl (stereo unspecified) was tested. Which composite z-score did it give?
A: Its composite z-score is -0.459.

Q: Which composite z-score does the source give for N#Cc1ccc(C(O)C2C=CC3C(=O)N(c4ccccc4)C(=O)C3N2Nc2ccccc2)cc1 (stereo unspecified) here?
A: The composite z-score was 0.107.

Q: With COC(=O)[C@@]1(Cc2ccc(OC)cc2)[C@H]2c3cc(C(=O)N(C)C)n(C[C@H](O)CO)c3C[C@H]2CN1C(=O)c1ccccc1 as the compound, how does the composite z-score read?
A: The composite z-score was -0.107.

Q: Which composite z-score does the source give for COc1cc(OC)c(C(O)C2C=CC3C(=O)N(c4ccccc4)C(=O)C3N2Nc2ccccc2)cc1Br (stereo unspecified) here?
A: The composite z-score was -0.487.

Q: With COCCCNC(=O)[C@@]1(Cc2ccccc2N=[N+]=[N-])N=C(c2ccc(OCCCO)cc2)O[C@H]1c1ccccc1 as the compound, how does the composite z-score read?
A: The composite z-score was -0.338.

Q: For C=C(C)C1CCC(C(O)C2C=CC3C(=O)N(C)C(=O)C3N2N2CCCCC2)CC1 (stereo unspecified), which composite z-score is on record?
A: Its composite z-score is 1.16.

Q: With Cc1ccc(S[C@]2(C(=O)O)CC(=O)N(C3Cc4ccccc4C3)[C@@H]2c2ccc(CO)cc2)cc1 as the compound, how does the composite z-score read?
A: Its composite z-score is -0.846.

Q: With O=C1C2C=CC(C(O)c3ccc(Br)cc3)N(Nc3ccccc3F)C2C(=O)N1c1ccccc1 (stereo unspecified) as the compound, how does the composite z-score read?
A: Its composite z-score is -0.309.

Q: With CC(C)(C)N1CC=CC23O[C@@H]4C=CCCOC(=O)C4[C@H]2C(=O)N(CCO)[C@@H]3C1=O (stereo partly specified) as the compound, how does the composite z-score read?
A: The composite z-score was -0.306.

Q: C=CCNC(=O)[C@H]1[C@@H]2C(=O)O[C@@H](c3ccccc3)[C@@H](c3ccccc3)N2[C@@H](c2ccc(O)cc2)[C@]12C(=O)N(C(=O)OCCOC)c1ccccc12 was tested. Which composite z-score did it give?
A: The composite z-score was 1.11.

Q: C[C@@H]1NC(=O)[C@@]23C(=O)N[C@@H](Cc4ccccc4)C2[C@H](C)[C@@]2(C)O[C@H]2C3/C=C/C/C=C\CNC(=O)[C@@H]2CCCN2C1=O (stereo partly specified) was tested. Which composite z-score did it give?
A: The composite z-score was -0.0154.

Q: COCCOC(=O)N1C(=O)[C@@]2(c3cc(C#Cc4ccc(OC)cc4)ccc31)[C@H](C(=O)Nc1nc3ccccc3s1)[C@H]1C(=O)O[C@H](c3ccccc3)[C@H](c3ccccc3)N1[C@@H]2c1ccc(O)cc1 was tested. Which composite z-score did it give?
A: The composite z-score was 0.571.

Q: CN(C)C(=O)C1N=C(c2ccc(OCCCO)cc2)N(c2ccccc2)O1 (stereo unspecified) was tested. Which composite z-score did it give?
A: The composite z-score was 0.662.

Q: How did the composite z-score turn out when O=C(NCC(F)(F)F)[C@@H]1c2ccccc2C(=O)N(Cc2ccc(OC(F)(F)F)cc2)[C@H]1c1ccc(CO)cc1 was run?
A: The composite z-score was -0.0633.

Q: Which composite z-score does the source give for [N-]=[N+]=Nc1ccccc1[C@H]1OC(c2ccc(OCCCO)cc2)=N[C@@]1(Cc1ccccc1)C(=O)N1CCCCC1 here?
A: The composite z-score was 0.422.
